Inconclusive results are not listed. The source made the active and inactive calls. Calls come from the whole dose curve; as a rule, active = well fitted inhibition curve with a large enough effect; inconclusive = small, poorly fitted or top-dose-only effect; inactive = flat fitted curve, though single readings scatter.
Biological target: Phospholipid hydroperoxide glutathione peroxidase GPX4 (Homo sapiens) (UniProt P36969)
Assay: Primary qHTS Assay for Inhibitors of Recombinant Selenoprotein Glutathione Peroxidase 4 (GPX4) (AID 1845192); note: nearly all actives have a fitted effect of over 65% in size
Details: recombinant GPX4, GR-coupled NADPH fluorescence, 15 min; series mostly up to 50 µM
How it was run: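 GR-coupled readout: 100 nM GR, 1 mM GSH, 0.5 mM NADPH; NADPH fluorescence (ex 340/em 450 nm) read at t=0 and after 15 min RT. GPX4 200 nM, preincubated 30 min with compound; substrate 0.5 mM CHP.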
Potency is the fitted concentration of half-maximal effect.

Phospholipid hydroperoxide glutathione peroxidase GPX4 (Homo sapiens), sequence (P36969 whole entry, looked up): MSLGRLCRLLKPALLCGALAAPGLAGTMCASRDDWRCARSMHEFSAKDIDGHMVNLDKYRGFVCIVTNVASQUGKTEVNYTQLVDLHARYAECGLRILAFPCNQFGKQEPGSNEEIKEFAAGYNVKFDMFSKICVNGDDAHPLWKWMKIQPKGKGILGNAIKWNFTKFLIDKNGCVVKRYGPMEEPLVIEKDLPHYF

Q: For CC(Oc1ccccc1)C(=O)N[C@@H]1C(=O)N2[C@@H]1SC(C)(C)[C@@H]2C(=O)O (stereo partly drawn), which Potency is on record?
A: inactive

Q: For CC(Cc1ccc(O)c(O)c1)C(C)Cc1ccc(O)c(O)c1 (stereo not drawn), which Potency is on record?
A: 11.2 µM (active)

Q: How did the Potency turn out when CC[C@@H](C(=O)[C@@H](C)[C@@H](O)[C@H](C)CCc1ccc(C)c(O)c1C(=O)O)[C@H]1O[C@](CC)([C@H]2CC[C@](O)(CC)[C@H](C)O2)C[C@@H]1C was run?
A: 4.47 µM (active)
